Source: PubChem BioAssay (National Center for Advancing Translational Sciences (NCATS))
HT1080NT lethal: kills 2HG-producing HT-1080-NT fibrosarcoma cells | hit rate 1.6% among 360,000 | HT-1080-NT fibrosarcoma viability, CellTiter-Glo ATP luminescence, 48 h | AID 686970 | Potency, µM (titrated, usually from 46.1 µM), inactives show top-dose activity, negative = less viability, usual class: cytotoxic;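 note: NT is the 2HG producing partner of a matched IDH1 knockdown line; 0% = DMSO-treated cells and -100% = media-only wells without cells; nearly all actives have a fitted effect of over 55% in size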
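Read-out is CellTiter-Glo luminescence after 10 minutes at room temperature, following 48 hours' compound treatment of HT-1080-NT cells (750 cells/well, RPMI, 5% FBS, 37 degrees C).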
KB-3-1 tox: kills parental KB-3-1 adenocarcinoma cells; hit rate 1.4% among 400,000; Potency, µM (series often up to 46.1 µM), usual class: cytotoxic; KB-3-1 viability, CellTiter-Glo ATP luminescence, 72 h; AID 1347075; note: nearly all actives have a fitted effect of over 60% in size
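Screening of KB-3-1 cells (DMEM, 10% FBS, phenol-red free) ran from lowest to highest compound concentration; after 72 h at 37 °C viability was read luminescently and curves fitted.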
KB-V1 cytotox: KB-V1 MDR subline cytotoxicity | KB-V1 MDR cells viability, CellTiter-Glo, 72 h | hit rate 3.4% among 400,000 | Potency, µM (doses to about 46.1 µM), usual class: cytotoxic; note: nearly all actives have a fitted effect of over 60% in size
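Potencies derive from concentration-effect curves fitted to normalized luminescence (CellTiter-Glo) of KB-V1 cells treated for 72 h at 37 degrees C in phenol-red-free DMEM containing 10% FBS.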
HT1080 IDH1KD tx: HT-1080 IDH1 knockdown cell toxicity (counter line); hit rate 2% among 360,000; Potency, µM (series often up to 46.1 µM), for the others: top-dose activity, negative = toxicity, usual class: cytotoxic; HT-1080 IDH1 knockdown viability, ATP luminescence, 48 h;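 note: 0% = DMSO wells and -100% = cell-free medium wells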
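Luminescent ATP read-out (CellTiter-Glo, 10 min at room temperature) after 48 h compound exposure at 37 °C gave viability of IDH1-knockdown HT-1080 cells. Activity was normalised to DMSO and cell-free wells, then fitted as concentration-response curves.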
Starred values were filed as active, the others as inactive; i = inactive; ? = inconclusive; . = no result shown. Most compounds without a hit are left out; they make up all but 5.7% or so of the library. Calls come from the whole dose curve; as a rule, active = well fitted curve in the direction sought with a large enough effect; inconclusive = small, poorly fitted or top-dose-only effect, or another doubt; inactive = no such curve, though single readings can be large; an effect the other way counts as inactive or inconclusive. Unless noted, % is set by controls: 0 for no effect and ±100 for the full control effect; potency is the fitted concentration of half-maximal effect.

SMILES | HT1080NT lethal | KB-3-1 tox | KB-V1 cytotox | HT1080 IDH1KD tx
COc1ccc(C(=O)C(CCCCC(CN(C)C)C(=O)c2ccc(OC)cc2)CN(C)C)cc1 (stereo unspecified) | -14.2% | i | 13µM* | ?
COC(=O)c1sc(NC(=O)c2cc(-c3ccccc3)nc3ccccc23)c(C#N)c1C | ? | 1.46µM* | 1.64µM* | ?
Cc1cc(NC(=O)CN2CCN(S(=O)(=O)c3ccc(Cl)cc3)CC2)no1 | 4.2% | i | 16.4µM* | -4.1%
O=S(=O)(c1ccccc1F)N1CCN(c2nc(-c3cccs3)nc3ccccc23)CC1 | 22.5% | ? | i | 20.3%
O=C(Nc1ccc(-c2noc(CCc3ccccc3)n2)cc1)c1cccnc1 | ? | ? | 16.4µM* | ?
CCOC(=O)c1cc(CC)sc1NC(=O)c1cc([N+](=O)[O-])ccc1N1CCOCC1 | ? | 1.03µM* | i | ?
COc1ccc(/C=C/C(=O)Nc2cc(C)nn2-c2nc3ccccc3[nH]2)cc1 | -7.6% | ? | 16.4µM* | -5.8%
COc1cc2nc(SCc3ccc(Cl)cc3Cl)n(Cc3cccs3)c(=N)c2cc1OC | -9.3% | 23.1µM* | 6.51µM* | -9.3%
Cc1ccc(-n2c(Cl)c(Cl)nc(Cl)c2=O)cc1 | 2.59µM* | ? | i | 2.91µM*
Cc1ccc(OCC(=O)Nc2cc(-c3nn4c(C)nnc4s3)ccc2C)cc1 | 2.3% | 18.4µM* | ? | 8.9%
O=C(Nc1cccc(S(=O)(=O)Nc2ccccc2F)c1)c1ccc2ccccc2n1 | -2.9% | i | i | -9.1%
COc1ccccc1N1CCN(C(c2ccccc2Cl)c2nnnn2C(C)(C)C)CC1 (stereo unspecified) | -23.4% | ? | ? | ?
Cc1ccc(C)c(-c2cc(C(=O)NCc3cccs3)c3ccccc3n2)c1 | -17.5% | i | 11.6µM* | -26.1%
Cc1ccc(S(=O)(=O)c2nc(-c3ccc(F)cc3)oc2SCC(=O)NCC2CCCO2)cc1 (stereo unspecified) | 7.2% | i | 1.84µM* | 0.2%
O=C1C=C(Nc2ccccc2)C(=O)c2ccccc21 | 14.6µM* | ? | ? | ?
Cc1ccc(CNC(=O)C2CCN(c3nn4cc(-c5ccc(F)cc5)nc4s3)CC2)cc1 | . | i | i | .
Cc1ccc2nc(NC(=O)CSc3[nH]c(=O)ncc3C)sc2c1 | . | i | i | .
COc1ccc2c(/C=C/c3cc[n+](C)cc3)c[nH]c2c1 | -22.1% | 1.84µM* | ? | -2.3%
COc1cccc(/C=N/NC(=O)N/N=C/c2cccc(OC)c2O)c1O | -21.3% | i | i | -18.5%
C#CCN1C(C)=C(C(=O)OC)C(c2cccc([N+](=O)[O-])c2)C(C(=O)OCC)=C1C (stereo unspecified) | ? | i | 11.6µM* | 13.1%
O=C(Cn1nc(-c2ccccc2)ccc1=O)NCCN1CCN(Cc2ccccc2)CC1 | 4.0% | i | i | -27.6%
CCOC(=O)n1c(=O)n(C)c2ccc(Cl)cc21 | -4.9% | ? | 8.2µM* | 0.1%
Cc1cccc(C)c1Nc1c(-c2ccsc2)nc2cccc(C)n12 | . | i | i | .
O=C(CCl)N(c1ccccc1)c1ccccc1 | 6.51µM* | ? | ? | 5.17µM*
COc1ccc(-c2csc(N(CCCN(C)C)C(=O)c3ccc(C)cc3)n2)cc1 | ? | i | i | ?
SMILES | HT1080NT lethal | KB-3-1 tox | KB-V1 cytotox | HT1080 IDH1KD tx
Cc1cc(C)c2c(=O)cc(C(=O)Nc3c(C)n(C)n(-c4ccccc4)c3=O)oc2c1 | . | i | i | .
Cc1ccc(CNC(=O)Cn2cc(S(=O)(=O)Cc3ccccc3F)c3ccccc32)cc1 | . | i | i | .
CCC(O)CC(C(=O)NNc1ccccc1)C(=O)NNc1ccccc1 (stereo unspecified) | 2.59µM* | ? | i | 5.8µM*
Cc1ccc(-n2c(C)nc3c(cnn3-c3ccccc3Cl)c2=O)cc1C | 16.9% | ? | 20.6µM* | -0.8%
CCN1C(=O)C(Cc2nc3ccccc3c(=O)n2-c2ccccc2)c2cc(Br)ccc21 (stereo unspecified) | . | i | ? | .
Clc1cccc(Nc2ncnc3ccc(Br)cc23)c1 | 7.94µM* | i | ? | ?
COc1cccc(N2CCN(Cc3nc(N)nc(Nc4ccccc4)n3)CC2)c1 | 1.8% | i | i | 4.1%
COc1ccc(NC(=O)Cn2c(=O)n(Cc3ccco3)c(=O)c3cc(OC)c(OC)cc32)cc1 | . | i | ? | .
COc1ccc(C(C)(O)c2nc(-c3ccoc3)cs2)cc1 (stereo unspecified) | 18.7% | i | i | -14.9%
